Test results taken from PubChem BioAssay AID1159580 (chemical genetic matrix, 2015).
Values joined by “and” are separate entries in the source; they are usually repeats but may differ in a detail not shown here. Equal values may be shown once. Screen size: about 5,500 compounds; about 2,000 (36%) were called active. Another 18% or so got no clear call; they are omitted. No stated cut-off is given here; in the data, active means normalized growth mostly below about 0.91 (no sharp cut-off); inconclusive means no clear call, values can overlap the other calls; inactive means mostly above about 0.92. The list shows a part of the results.

Assay: chemical genetic growth profiling, strain panel (AID 1159580);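 further: tested at 20 µM; growth read once vehicle control cultures reached saturation at 30 °C; 1 = growth at the plate median or of vehicle wells; lower values mean less growth of the strain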
Conditions: S. cerevisiae deletion strains, growth OD

Measured: normalized growth

CC(=O)N[C@@H](CCC(=O)O)C(=O)O
inactive: locus YAL021C, strain ccr4, active compounds read low 1.03 | locus YAL026C, strain drs2, active compounds read low 1.03 | locus YAL030W, strain snc1, active compounds read low 1.01 | locus YBL061C, strain skt5, active compounds read low 1.03 | locus YBR009C, strain hhf1, active compounds read low 0.994 | locus YBR021W, strain FUR4, active compounds read low 1.01 | locus YBR023C, strain chs3, active compounds read low 1.03 | locus YBR171W, strain sec66, active compounds read low 1.03 | locus YBR229C, strain ROT2, active compounds read low 1 | locus YBR231C, strain swc5, active compounds read low 1.02 | locus YBR279W, strain paf1, active compounds read low 1.02 | locus YCL011C, strain gbp2, active compounds read low 1.02 | locus YCL016C, strain dcc1, active compounds read low 1.03 | locus YCL029C, strain bik1, active compounds read low 1.02 | locus YCL069W, strain vba3, active compounds read low 1.02 | locus YCR088W, strain abp1, active compounds read low 1.02 | locus YDL005C, strain med2, active compounds read low 1.02 | locus YDL035C, strain GPR1, active compounds read low 1.01 | locus YDL040C, strain nat1, active compounds read low 1.01 | locus YDL074C, strain BRE1, active compounds read low 1.02 | locus YDL101C, strain DUN1, active compounds read low 1.01 | locus YDL134C, strain PPH21, active compounds read low 1.01 | locus YDL185W, strain tfp1, active compounds read low 1 | locus YDL192W, strain arf1, active compounds read low 1.01 | locus YDR001C, strain nth1, active compounds read low 1.02 | locus YDR069C, strain doa4, active compounds read low 1.03 | locus YDR101C, strain arx1, active compounds read low 1.02 | locus YDR137W, strain rgp1, active compounds read low 1.04 | locus YDR150W, strain NUM1, active compounds read low 0.99 | locus YDR159W, strain sac3, active compounds read low 1.01 | locus YDR162C, strain NBP2, active compounds read low 1.01 | locus YDR195W, strain ref2 1.02 | locus YDR297W, strain sur2, active compounds read low 1.02 | locus YDR318W, strain mcm21, active compounds read low 1.03 | locus YDR334W, strain swr1, active compounds read low 1.02 | locus YDR335W, strain msn5, active compounds read low 1.02 | locus YDR388W, active compounds read low 1.01 | locus YDR392W, strain spt3, active compounds read low 1.05 | locus YDR502C, strain sam2, active compounds read low 1.01 | locus YEL003W, strain gim4, active compounds read low 1.01 | locus YEL037C, strain rad23, active compounds read low 1.02 | locus YEL061C, strain CIN8 (second series), active compounds read low 1.02 | locus YEL061C, strain CIN8, active compounds read low 1.01 | locus YER015W, strain faa2, active compounds read low 1.02 | locus YER016W, strain bim1, active compounds read low 1.03 | locus YER110C, active compounds read low 1.01 | locus YER111C, strain swi4, active compounds read low 1.02 | locus YER155C, strain BEM2 (second series), active compounds read low 1.01 | locus YER155C, strain BEM2, active compounds read low 1.01 | locus YER167W, strain BCK2, active compounds read low 1.01 | locus YFR010W, strain ubp6, active compounds read low 1.01 | locus YGL078C, strain dbp3, active compounds read low 0.996 | locus YGL086W, strain mad1, active compounds read low 0.986 | locus YGL167C, strain pmr1, active compounds read low 1.02 | locus YGL173C, strain kem1, active compounds read low 1.01 | locus YGL227W, strain vid30, active compounds read low 1.02 | locus YGL240W, strain doc1, active compounds read low 1.01 | locus YGL248W, strain PDE1, active compounds read low 1 | locus YGL253W, strain hxk2, active compounds read low 1.04 | locus YGR078C, strain PAC10, active compounds read low 0.999 | locus YGR135W, strain pre9, active compounds read low 1.01 | locus YGR252W, strain gcn5, active compounds read low 0.974 | locus YHR013C, strain ard1, active compounds read low 1.06 | locus YHR027C, strain rpn1, active compounds read low 1.02 | locus YHR030C, strain SLT2, active compounds read low 1 and 0.981 | locus YHR079C, strain IRE1 (second series), active compounds read low 1.02 | locus YHR079C, strain IRE1, active compounds read low 0.981 | locus YHR094C, strain hxt1, active compounds read low 1.01 | locus YHR129C, strain ARP1, active compounds read low 1 | locus YHR142W, strain chs7, active compounds read low 1.05 | locus YHR200W, strain rpn10, active compounds read low 1 | locus YIL066C, strain RNR3, active compounds read low 1.01 | locus YIL073C, strain SPO22, active compounds read low 1.06 | locus YIL125W, strain kgd1, active compounds read low 1 | locus YIR030C, strain dcg1, active compounds read low 1.01 | locus YJL092W, strain hpr5, active compounds read low 1.02 | locus YJL095W, strain BCK1 (second series), active compounds read low 1.03 | locus YJL095W, strain BCK1, active compounds read low 1.01 and 0.983 | locus YJL115W, strain asf1, active compounds read low 1.01 | locus YJL129C, strain trk1, active compounds read low 1.04 | locus YJL134W, strain LCB3, active compounds read low 1.01 | locus YJL154C, strain vps35, active compounds read low 1.02 | locus YJL164C, strain tpk1, active compounds read low 1.01 | locus YJL166W, strain qcr8, active compounds read low 1 | locus YJL168C, strain set2, active compounds read low 1.01 | locus YJL187C, strain SWE1 (second series), active compounds read low 1.01 | locus YJL187C, strain SWE1, active compounds read low 1.03 | locus YJR043C, strain POL32, active compounds read low 0.999 | locus YJR066W, strain TOR1, active compounds read low 0.909
